Bioassay records deposited in PubChem by National Center for Advancing Translational Sciences (NCATS).
D2 PAM-1: human D2 receptor positive allosteric modulation. P14416. DiscoveRx D2 beta-arrestin cells, luminescence, 90 min; 100% = 57 uM dopamine signal. potentiation, % (no concentration beside the values). 360,000 tested, 0.23% active; in the data active = potentiation above about 50%
Target sequence (P14416 whole entry, looked up): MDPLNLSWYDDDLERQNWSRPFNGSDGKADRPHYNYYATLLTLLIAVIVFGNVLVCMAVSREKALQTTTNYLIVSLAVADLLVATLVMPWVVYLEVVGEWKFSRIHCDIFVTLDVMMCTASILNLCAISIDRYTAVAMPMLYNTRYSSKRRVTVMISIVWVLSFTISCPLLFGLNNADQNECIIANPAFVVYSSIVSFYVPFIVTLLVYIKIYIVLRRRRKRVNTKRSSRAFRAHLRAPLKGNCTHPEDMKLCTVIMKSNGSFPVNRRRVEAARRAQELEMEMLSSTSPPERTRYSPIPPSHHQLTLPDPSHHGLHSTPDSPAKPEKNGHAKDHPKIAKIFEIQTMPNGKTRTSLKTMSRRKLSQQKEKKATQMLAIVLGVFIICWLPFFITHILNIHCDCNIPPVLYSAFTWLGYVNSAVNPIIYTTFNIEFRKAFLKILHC
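D2 cells co-treated with compound plus 50 nM dopamine (EC20) for 90 min at 37 deg C to detect potentiation. Beta-arrestin recruitment was read as enzyme-fragment luminescence after 1 h at ambient temperature. Full response was set by 57 uM dopamine.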
D2 ag-1: activates the human D2 dopamine receptor; P14416; HEK293 T-REx D2 cells, calcium flux agonist mode; activation, % at 2 µM; 340,000 tested, 0.53% active; AID 485358;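 active = activation over 3 SD above normal in the single-dose calcium agonist read, cut at about 30% in these data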; also: 0% is about no effect
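Tetracycline-induced HEK293 Trex cells with D2 receptor force-coupled to calcium signaling, plated overnight at 30 C and loaded with no-wash calcium dye. Calcium flux read kinetically for 180 s after compound addition; responses flag agonists.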
D2 ag-2: activates the human D2 dopamine receptor | P14416 | DiscoveRx PathHunter D2 beta-arrestin, luminescence, 90 min; 100% = 57 uM dopamine signal | activation, % (no concentration beside the values) | 360,000 tested, 0.084% active; in the data active = activation above about 40%
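DiscoveRx PathHunter D2 beta-arrestin cells (2,100/well) attached overnight, then compound-stimulated 90 min at 37 C in HBSS/10 mM HEPES/0.1% Tween-20 buffer; beta-galactosidase complementation read by luminescence after 1 h at ambient temperature. Dopamine 57 uM final (EC100) as control.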
D2 antag: antagonists of human D2 dopamine receptor; P14416; HEK293 TREx D2 cells, calcium flux, dopamine EC80; AID 485344; 340,000 tested, 2% active; inhibition, % at 10 µM; in the data active = inhibition above about 30%; inactive = below that, where a call was filed; also: 0% is about no effect
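Measurement of antagonist activity uses fluorescent calcium dye in inducible HEK293 T-REx D2 cells: 10 s baseline, compound addition with 180 s read, EC80 dopamine addition with a further 180 s read.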
D2 PAM-2: D2 dopamine receptor (human) potentiation; HEK293 T-REx D2, calcium flux, EC20 dopamine potentiation; P14416; potentiation, % at 10 µM; AID 485347; 340,000 tested, 0.34% active;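 active = potentiation over 3 SD above the plate norm, cut at about 30% in these data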; also: 0% is about no effect
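Using a no-wash calcium dye in inducible, force-coupled HEK293 Trex cells expressing D2, we tracked fluorescence each second for 180 s after compound, then for 180 s after EC20 dopamine to detect augmented signalling.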
* hit, by the source's call; ? = inconclusive; . = no result given. The list is not random: actives were taken first. Their share in the collection is about 2.4%.

SMILES	D2 PAM-1	D2 ag-1	D2 ag-2	D2 antag	D2 PAM-2
CC(=O)N1CCN(C(=S)NC(=O)C23CC4CC(CC(C4)C2)C3)CC1	-13.5	0.3	-1.2	-3.0	33.9*
COc1ccc(O)c(CN2CCN(CCCc3ccccc3)C(CCO)C2)c1 (stereo unspecified)	-1.6	-3.3	-1.4	74.8*	-19.7
CCCC12CN3CCN(CC(C3)/C1=N\NC(=O)Nc1ccccc1)C2	0.0	0.6	1.8	53.9*	0.9
O=c1cc(-c2ccccc2Cl)oc2ccc([N+](=O)[O-])c(O)c12	-11.3	-0.6	0.5	-21.1	-7.6
O=C(CCc1ccc(Oc2cc([N+](=O)[O-])cc([N+](=O)[O-])c2)cc1)N1CCCCC1	57.6*	-0.6	?	-20.8	9.4
O=C(c1cccc(S(=O)(=O)N2CCOCC2)c1)N1CCN(S(=O)(=O)c2cccs2)CC1	-5.7	3.6	-3.2	41.6*	-0.5
COc1ccc(Cl)cc1NC(=O)CN(C)C(=O)c1cc2c(F)cccc2s1	-8.3	0.7	5.8	30.9*	-12.3
COc1ccc2c(=O)c3c(=O)n(CCc4ccccc4)c(C)nc3oc2c1	-0.2	.	1.0	.	.
O=C1C2CCCCN2C(=O)N1CCCN1CCN(c2ccc(F)cc2)CC1 (stereo unspecified)	-22.3	0.8	-1.2	-11.9	-9.8
CCCn1c2ccccc2c2cnn(CC(=O)Nc3cc(OC)c(OC)c(OC)c3)c(=O)c21	.	-0.5	.	.	-2.2
COc1ccccc1NCC(O)COc1ccc(C(C)(C)C)cc1 (stereo unspecified)	0.6	-0.1	4.3	7.3	-0.1
Cc1ccc(S(=O)(=O)NCc2ccccc2)cc1C(=O)N(C)Cc1ccccc1F	2.2	-1.3	-2.2	5.8	-3.3
COc1ccc(OCC(=O)Nc2c(C(=O)N(CCN(C)C)Cc3ccco3)oc3ccccc23)cc1	-30.4	0.7	-3.5	-2.8	31.3*
O=C(O)c1cc(=O)n(Cc2ccccc2)c(=O)[nH]1	-8.4	0.8	-0.1	8.5	12.2
Cc1cc(C)c(OCCCCN2CCC(C)CC2)c(Br)c1	-15.2	0.3	-2.2	20.5	-18.7
CC(NC(=O)Cc1ccc(F)cc1)C(c1cccs1)N1CCN(C)CC1 (stereo unspecified)	3.3	0.1	-0.8	-1.4	50.3*
COc1ccc(OC)c(CN2CCN(CCc3ccccc3)C(CCO)C2)c1 (stereo unspecified)	-9.0	1.2	-6.3	44.9*	-17.0
CC(=O)Nc1cc2c(cc1C(=O)c1ccc(C)cc1)OCCO2	-1.8	0.9	-3.2	33.5*	-5.7
COc1ccc(S(=O)(=O)NC(C)C(=O)N2CCCC2)cc1C (stereo unspecified)	-4.7	-0.2	0.7	32.4*	-11.5
Cc1ccc(CNc2nc3cc(-c4ccccc4)sc3c(=O)n2C)c(C)c1	-3.5	.	52.8*	.	.
CCc1cc(=O)n2[nH]c(C)c(-c3ccc(OC)cc3)c2n1	-44.5	-0.2	-4.1	33.7*	-16.6
CC1CCN(S(=O)(=O)c2ccc3c(c2)N(CC(=O)N2CCN(c4ccccc4)CC2)C(=O)CO3)CC1	.	2.0	.	.	0.1
CNC(=O)N(O)C1N(/N=C/c2ccc(C)cc2)C(=S)SC1(C)C (stereo unspecified)	-10.0	-0.1	-3.7	-4.3	-4.0
CC1(C(=O)NC2CCN(Cc3ccccc3)CC2)CCN1Cc1ccc2ccccc2c1 (stereo unspecified)	-13.2	.	-5.9	.	.
O=C(COC(=O)/C=C/c1ccc(Cl)cc1)Nc1ccccc1	-7.1	-0.1	-2.5	-1.9	41.4*
CC(Oc1coc(CN2CCN(C(=O)c3ccco3)CC2)cc1=O)c1ccccc1 (stereo unspecified)	-22.4	30.6*	4.3	-3.4	-3.2
Cc1ccc(S(=O)(=O)N(C)C)cc1NC(=O)CSc1ncc(C(F)(F)F)cc1Cl	-6.0	0.8	0.7	37.2*	-38.8
Cn1cc(CN2CCCC(C(=O)c3cc(F)ccc3F)C2)c2ccccc21 (stereo unspecified)	-10.7	-0.4	-6.2	-5.0	-16.4
